Reference: PubChem BioAssay
Active and inactive are the calls of the source. No rule for the calls is given here.

These compounds were tested against Pantothenate synthetase (Mycobacterium tuberculosis (strain ATCC 25618 / H37Rv)) (UniProt P9WIL5) (assay: Coupled enzyme confirmation of inhibitors against recombinant Mtb PanC (AID 375;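 also: 0% = full reaction with vehicle and 100% = no enzyme background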)). Details: coupled enzyme assay; at 10 µM, active compounds read high.
Pantothenate synthetase (Mycobacterium tuberculosis (strain ATCC 25618 / H37Rv)), sequence (P9WIL5 whole entry, looked up): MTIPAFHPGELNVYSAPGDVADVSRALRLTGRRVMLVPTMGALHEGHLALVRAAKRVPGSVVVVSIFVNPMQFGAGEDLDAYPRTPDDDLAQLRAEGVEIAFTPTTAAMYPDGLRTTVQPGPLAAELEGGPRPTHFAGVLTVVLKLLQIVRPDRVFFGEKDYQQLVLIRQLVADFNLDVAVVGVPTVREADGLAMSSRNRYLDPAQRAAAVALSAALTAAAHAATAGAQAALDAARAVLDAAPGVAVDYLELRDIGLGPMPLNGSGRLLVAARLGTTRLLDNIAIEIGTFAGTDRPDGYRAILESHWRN

| SMILES | inhibition |
| --- | --- |
| Cc1cc(C)cc(NC(=O)C2CCCN(c3nccc(C)n3)C2)c1 (stereo not given) | 0% (inactive) |
| CCC(C)NC(=O)C1(C)CCC(=O)N1CCc1ccc(OC)c(OC)c1 (stereo not given) | 0% (inactive) |
| CN1C(=O)C2(NCCc3c2[nH]c2ccccc32)c2ccccc21 (stereo not given) | 1% (inactive) |
| Cc1cc(NC(=O)c2ccc3nc(-c4ccccc4)c(-c4ccccc4)nc3c2)no1 | 0% (inactive) |
| CCCn1cc(SCC(=O)NCc2ccco2)c2ccccc21 | 3% (inactive) |
| O=C(/C=C/N1CCOCC1)c1ccc(-c2ccccc2)cc1 | 4% (inactive) |
| CCOC(=O)c1sc(NC(=O)CSc2nnc3c4ccccc4n(CC)c3n2)nc1C | 3% (inactive) |
| CCOc1ccc(Cc2nn[nH]n2)cc1 | 1% (inactive) |
| O=C(CSc1nc2ccccc2nc1SCC(=O)N1CCOCC1)N1CCOCC1 | 0% (inactive) |
| O=C(Nc1ccc(OC(=O)c2ccco2)cc1)c1ccco1 | 7% (inactive) |
| O=C(CSc1nccn1-c1cccc(Cl)c1)NC1CCCC1 | 0% (inactive) |
| COC(=O)C1=C(C)OC(N)=C(C#N)C1c1ccccc1 (stereo not given) | 0% (inactive) |
| COc1ccc(CN(C(=O)CNC(=O)c2ccco2)C(C(=O)NC2CCCC2)c2ccco2)cc1 (stereo not given) | 5% (inactive) |
| CCCn1c(=N)n(CC(=O)c2cccs2)c2ccccc21 | 3% (inactive) |
| Nc1nc(-c2ccc(Cl)cc2)cc(C(F)(F)F)n1 | 0% (inactive) |
| CC(C)CN(C(=O)COC(=O)Cc1n[nH]c(=O)c2ccccc12)C1CCS(=O)(=O)C1 (stereo not given) | 2% (inactive) |
| COc1ccccc1Nc1nc(N)nc(-c2cc3ccccc3o2)n1 | 0% (inactive) |
| CCN(CC)CCN1C(=O)C(O)=C(C(=O)c2ccco2)C1c1ccccn1 (stereo not given) | 8% (inactive) |
| Cc1cccc(C2CC(c3ccc(Br)cc3)Nc3nc(N)nn32)c1 (stereo not given) | 0% (inactive) |
| Cc1ccc2c(c1)N(CC(=O)Nc1ccc3c(c1)OCCO3)C(=O)CO2 | 0% (inactive) |

| SMILES | inhibition |
| --- | --- |
| COc1ccc(S(=O)(=O)N(C)CC(=O)N2CCCCC2)cc1Cl | 0% (inactive) |
| CCOc1ccc2nc(SCc3ccc(C(=O)OC)o3)[nH]c2c1 | 0% (inactive) |
| CCOC(=O)N1CCN(c2nc(-c3ccc(Cl)cc3)cs2)CC1 | 0% (inactive) |
| Cc1noc(C)c1CSc1nc2cc(S(=O)(=O)N3CCOCC3)ccc2o1 | 0% (inactive) |
| CCOC(=O)C1=C(C)NC(C)=C(C(=O)OCC)C1c1cc(N)ccc1OC(F)F | 0% (inactive) |
| CCOc1ccc(CCN2C(=O)C3C4C=CC(C4)C3C2=O)cc1OCC (stereo not given) | 3% (inactive) |
| O=C(NS(=O)(=O)c1ccc(NC(=O)C2CCCO2)cc1)c1ccccc1 (stereo not given) | 0% (inactive) |
| Cc1ccc(OCC(=O)NCCN2CCCC2)cc1 | 0% (inactive) |
| CC(C)CCn1c(SCC#N)nc2c(sc3ccccc32)c1=O | 2% (inactive) |
| CC(C)(C)OC(=O)N1CC=C2C(C#N)=C(N)C(C#N)(C#N)C(c3cccs3)C2C1 (stereo not given) | 0% (inactive) |
| Cc1cc2ccccc2c(=O)n1CC(=O)Nc1ccc2c(c1)OCO2 | 0% (inactive) |
| CCOC(=O)C1CCCN(c2c(N3CCN(c4ccccn4)CC3)c(=O)c2=O)C1 (stereo not given) | 2% (inactive) |
| Cc1noc(C)c1S(=O)(=O)N1CCC(C(=O)N2CCN(Cc3ccc4c(c3)OCO4)CC2)CC1 | 0% (inactive) |
| Cc1ccc(-c2cc(C(F)(F)F)n3nc(C(=O)N4CCCC4)cc3n2)cc1 | 5% (inactive) |
| COc1ccc(C(=O)N2CCN(C3CCC(c4ccccc4)CC3)CC2)cc1OC (stereo not given) | 2% (inactive) |
| O=C(O)CC1NC(=O)N(c2ccccc2)C1=O (stereo not given) | 0% (inactive) |
| Clc1ccc(Cc2nn3c(-c4ccncc4)nnc3s2)cc1 | 0% (inactive) |
| CCOC(=O)C(NC(C)=O)(Nc1ccc(S(=O)(=O)Nc2nccs2)cc1)C(F)(F)F (stereo not given) | 3% (inactive) |
| C#CC1(O)CC(C)N(C)C(C)C1 (stereo not given) | 6% (inactive) |
| S=c1[nH]nc(-c2cccc(Br)c2)o1 | 10% (inactive) |
